Reference: the supplement of paper PMC4466140

Biological target: AgAbp1
Assay: SPOT peptide array binding signal intensity (averaged, normalized) (arbitrary units (background-subtracted, floor 0; scale differs between SH3 domains)); higher = stronger binding of the SH3 domain to the peptide
Procedure, shortened: (§1)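 Peptides were synthetic 15-mers on cellulose membranes, with every cysteine replaced by serine. They were incubated overnight at 4°C with GST-SH3 domains from four yeast species at 10 μg/ml in TBS-based blocking buffer. Binding signal, the replicate-averaged normalized and background-subtracted spot intensity, is in arbitrary units that differ between domains.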

Row | Binder | SPOT peptide array binding signal intensity
1 | TSFKGRPKPPKTLKH | 590

Biological target: AgBbc1
Assay: as above
Procedure, shortened: as §1

Row | Binder | SPOT peptide array binding signal intensity
2 | TSFKGRPKPPKTLKH | 17.8

Biological target: AgBem1-D1
Assay: as above
Procedure, shortened: as §1

Row | Binder | SPOT peptide array binding signal intensity
3 | TSFKGRPKPPKTLKH | ≤ 0

Biological target: AgBzz1-D1
Assay: as above
Procedure, shortened: as §1

Row | Binder | SPOT peptide array binding signal intensity
4 | TSFKGRPKPPKTLKH | ≤ 0

Biological target: AgBzz1-D2
Assay: as above
Procedure, shortened: as §1

Row | Binder | SPOT peptide array binding signal intensity
5 | TSFKGRPKPPKTLKH | 28

Biological target: AgCyk3
Assay: as above
Procedure, shortened: as §1

Row | Binder | SPOT peptide array binding signal intensity
6 | TSFKGRPKPPKTLKH | ≤ 0

Biological target: AgFus1
Assay: as above
Procedure, shortened: as §1

Row | Binder | SPOT peptide array binding signal intensity
7 | TSFKGRPKPPKTLKH | 3

Biological target: AgHof1
Assay: as above
Procedure, shortened: as §1

Row | Binder | SPOT peptide array binding signal intensity
8 | TSFKGRPKPPKTLKH | 22.5

Biological target: AgHse1
Assay: as above
Procedure, shortened: as §1

Row | Binder | SPOT peptide array binding signal intensity
9 | TSFKGRPKPPKTLKH | 65.5

Biological target: AgLsb1
Assay: as above
Procedure, shortened: as §1

Row | Binder | SPOT peptide array binding signal intensity
10 | TSFKGRPKPPKTLKH | ≤ 0

Biological target: AgLsb4
Assay: as above
Procedure, shortened: as §1

Row | Binder | SPOT peptide array binding signal intensity
11 | TSFKGRPKPPKTLKH | 20

Biological target: AgMyo5
Assay: as above
Procedure, shortened: as §1

Row | Binder | SPOT peptide array binding signal intensity
12 | TSFKGRPKPPKTLKH | 1.5

Biological target: AgNbp2
Assay: as above
Procedure, shortened: as §1

Row | Binder | SPOT peptide array binding signal intensity
13 | TSFKGRPKPPKTLKH | ≤ 0

Biological target: AgRvs167
Assay: as above
Procedure, shortened: as §1

Row | Binder | SPOT peptide array binding signal intensity
14 | TSFKGRPKPPKTLKH | 2

Biological target: AgSho1
Assay: as above
Procedure, shortened: as §1

Row | Binder | SPOT peptide array binding signal intensity
15 | TSFKGRPKPPKTLKH | ≤ 0

Biological target: AgSla1-D1-D2
Assay: as above
Procedure, shortened: as §1

Row | Binder | SPOT peptide array binding signal intensity
16 | TSFKGRPKPPKTLKH | 71

Biological target: AgSla1-D3
Assay: as above
Procedure, shortened: as §1

Row | Binder | SPOT peptide array binding signal intensity
17 | TSFKGRPKPPKTLKH | 5.5

Biological target: CaAbp1-D1
Assay: as above
Procedure, shortened: as §1

Row | Binder | SPOT peptide array binding signal intensity
18 | TSFKGRPKPPKTLKH | 1460

Biological target: CaAbp1-D2
Assay: as above
Procedure, shortened: as §1

Row | Binder | SPOT peptide array binding signal intensity
19 | TSFKGRPKPPKTLKH | 1380

Biological target: CaBbc1
Assay: as above
Procedure, shortened: as §1

Row | Binder | SPOT peptide array binding signal intensity
20 | TSFKGRPKPPKTLKH | 43.5

Biological target: CaBem1-D1
Assay: as above
Procedure, shortened: as §1

Row | Binder | SPOT peptide array binding signal intensity
21 | TSFKGRPKPPKTLKH | ≤ 0

Biological target: CaBzz1-D1
Assay: as above
Procedure, shortened: as §1

Row | Binder | SPOT peptide array binding signal intensity
22 | TSFKGRPKPPKTLKH | 80.5

Biological target: CaBzz1-D2
Assay: as above
Procedure, shortened: as §1

Row | Binder | SPOT peptide array binding signal intensity
23 | TSFKGRPKPPKTLKH | 67.8

Biological target: CaCyk3
Assay: as above
Procedure, shortened: as §1

Row | Binder | SPOT peptide array binding signal intensity
24 | TSFKGRPKPPKTLKH | 3

Biological target: CaFus1
Assay: as above
Procedure, shortened: as §1

Row | Binder | SPOT peptide array binding signal intensity
25 | TSFKGRPKPPKTLKH | 44.5

Biological target: CaHof1
Assay: as above
Procedure, shortened: as §1

Row | Binder | SPOT peptide array binding signal intensity
26 | TSFKGRPKPPKTLKH | 2.75

Biological target: CaHse1
Assay: as above
Procedure, shortened: as §1

Row | Binder | SPOT peptide array binding signal intensity
27 | TSFKGRPKPPKTLKH | 2.75

Biological target: CaLsb1
Assay: as above
Procedure, shortened: as §1

Row | Binder | SPOT peptide array binding signal intensity
28 | TSFKGRPKPPKTLKH | ≤ 0

Biological target: CaLsb4
Assay: as above
Procedure, shortened: as §1

Row | Binder | SPOT peptide array binding signal intensity
29 | TSFKGRPKPPKTLKH | ≤ 0

Biological target: CaMyo5
Assay: as above
Procedure, shortened: as §1

Row | Binder | SPOT peptide array binding signal intensity
30 | TSFKGRPKPPKTLKH | 2.5

Biological target: CaNbp2
Assay: as above
Procedure, shortened: as §1

Row | Binder | SPOT peptide array binding signal intensity
31 | TSFKGRPKPPKTLKH | 12

Biological target: CaRvs167
Assay: as above
Procedure, shortened: as §1

Row | Binder | SPOT peptide array binding signal intensity
32 | TSFKGRPKPPKTLKH | 0.833

Biological target: CaRvs167-3
Assay: as above
Procedure, shortened: as §1

Row | Binder | SPOT peptide array binding signal intensity
33 | TSFKGRPKPPKTLKH | 1.5

Biological target: CaSho1
Assay: as above
Procedure, shortened: as §1

Row | Binder | SPOT peptide array binding signal intensity
34 | TSFKGRPKPPKTLKH | 0.5

Biological target: CaSla1-D1-D2
Assay: as above
Procedure, shortened: as §1

Row | Binder | SPOT peptide array binding signal intensity
35 | TSFKGRPKPPKTLKH | 196

Biological target: CaSla1-D3
Assay: as above
Procedure, shortened: as §1

Row | Binder | SPOT peptide array binding signal intensity
36 | TSFKGRPKPPKTLKH | ≤ 0

Biological target: ScAbp1
Assay: as above
Procedure, shortened: as §1

Row | Binder | SPOT peptide array binding signal intensity
37 | TSFKGRPKPPKTLKH | 556

Biological target: ScBbc1
Assay: as above
Procedure, shortened: as §1

Row | Binder | SPOT peptide array binding signal intensity
38 | TSFKGRPKPPKTLKH | ≤ 0

Biological target: ScBem1-D1
Assay: as above
Procedure, shortened: as §1

Row | Binder | SPOT peptide array binding signal intensity
39 | TSFKGRPKPPKTLKH | 6.5

Biological target: ScBzz1-D1
Assay: as above
Procedure, shortened: as §1

Row | Binder | SPOT peptide array binding signal intensity
40 | TSFKGRPKPPKTLKH | 26

Biological target: ScBzz1-D2
Assay: as above
Procedure, shortened: as §1

Row | Binder | SPOT peptide array binding signal intensity
41 | TSFKGRPKPPKTLKH | 18

Biological target: ScCyk3
Assay: as above
Procedure, shortened: as §1

Row | Binder | SPOT peptide array binding signal intensity
42 | TSFKGRPKPPKTLKH | ≤ 0

Biological target: ScFus1
Assay: as above
Procedure, shortened: as §1

Row | Binder | SPOT peptide array binding signal intensity
43 | TSFKGRPKPPKTLKH | ≤ 0

Biological target: ScHof1
Assay: as above
Procedure, shortened: as §1

Row | Binder | SPOT peptide array binding signal intensity
44 | TSFKGRPKPPKTLKH | 8.5

Biological target: ScHse1
Assay: as above
Procedure, shortened: as §1

Row | Binder | SPOT peptide array binding signal intensity
45 | TSFKGRPKPPKTLKH | 542

Biological target: ScLsb1
Assay: as above
Procedure, shortened: as §1

Row | Binder | SPOT peptide array binding signal intensity
46 | TSFKGRPKPPKTLKH | 4.75

Biological target: ScLsb2
Assay: as above
Procedure, shortened: as §1

Row | Binder | SPOT peptide array binding signal intensity
47 | TSFKGRPKPPKTLKH | ≤ 0

Biological target: ScLsb3
Assay: as above
Procedure, shortened: as §1

Row | Binder | SPOT peptide array binding signal intensity
48 | TSFKGRPKPPKTLKH | ≤ 0

Biological target: ScLsb4
Assay: as above
Procedure, shortened: as §1

Row | Binder | SPOT peptide array binding signal intensity
49 | TSFKGRPKPPKTLKH | ≤ 0

Biological target: ScMyo3
Assay: as above
Procedure, shortened: as §1

Row | Binder | SPOT peptide array binding signal intensity
50 | TSFKGRPKPPKTLKH | 3

Biological target: ScMyo5
Assay: as above
Procedure, shortened: as §1

Row | Binder | SPOT peptide array binding signal intensity
51 | TSFKGRPKPPKTLKH | ≤ 0

Biological target: ScNbp2
Assay: as above
Procedure, shortened: as §1

Row | Binder | SPOT peptide array binding signal intensity
52 | TSFKGRPKPPKTLKH | 7

Biological target: ScPex13
Assay: as above
Procedure, shortened: as §1

Row | Binder | SPOT peptide array binding signal intensity
53 | TSFKGRPKPPKTLKH | 1.5

Biological target: ScRvs167
Assay: as above
Procedure, shortened: as §1

Row | Binder | SPOT peptide array binding signal intensity
54 | TSFKGRPKPPKTLKH | ≤ 0

Biological target: ScSho1
Assay: as above
Procedure, shortened: as §1

Row | Binder | SPOT peptide array binding signal intensity
55 | TSFKGRPKPPKTLKH | 71

Biological target: ScSla1-D1-D2
Assay: as above
Procedure, shortened: as §1

Row | Binder | SPOT peptide array binding signal intensity
56 | TSFKGRPKPPKTLKH | 63.5

Biological target: ScSla1-D3
Assay: as above
Procedure, shortened: as §1

Row | Binder | SPOT peptide array binding signal intensity
57 | TSFKGRPKPPKTLKH | 7

Biological target: SpAbp1-D1
Assay: as above
Procedure, shortened: as §1

Row | Binder | SPOT peptide array binding signal intensity
58 | TSFKGRPKPPKTLKH | 174

Biological target: SpBbc1
Assay: as above
Procedure, shortened: as §1

Row | Binder | SPOT peptide array binding signal intensity
59 | TSFKGRPKPPKTLKH | 0.5

Biological target: SpBzz1-D1
Assay: as above
Procedure, shortened: as §1

Row | Binder | SPOT peptide array binding signal intensity
60 | TSFKGRPKPPKTLKH | 207

Biological target: SpBzz1-D2
Assay: as above
Procedure, shortened: as §1

Row | Binder | SPOT peptide array binding signal intensity
61 | TSFKGRPKPPKTLKH | ≤ 0

Biological target: SpCyk3
Assay: as above
Procedure, shortened: as §1

Row | Binder | SPOT peptide array binding signal intensity
62 | TSFKGRPKPPKTLKH | ≤ 0

Biological target: SpHof1
Assay: as above
Procedure, shortened: as §1

Row | Binder | SPOT peptide array binding signal intensity
63 | TSFKGRPKPPKTLKH | 27

Biological target: SpHof1-2
Assay: as above
Procedure, shortened: as §1

Row | Binder | SPOT peptide array binding signal intensity
64 | TSFKGRPKPPKTLKH | ≤ 0

Biological target: SpHof1-3
Assay: as above
Procedure, shortened: as §1

Row | Binder | SPOT peptide array binding signal intensity
65 | TSFKGRPKPPKTLKH | 183

Biological target: SpHse1
Assay: as above
Procedure, shortened: as §1

Row | Binder | SPOT peptide array binding signal intensity
66 | TSFKGRPKPPKTLKH | 79

Biological target: SpLsb1
Assay: as above
Procedure, shortened: as §1

Row | Binder | SPOT peptide array binding signal intensity
67 | TSFKGRPKPPKTLKH | 2.5

Biological target: SpLsb4
Assay: as above
Procedure, shortened: as §1

Row | Binder | SPOT peptide array binding signal intensity
68 | TSFKGRPKPPKTLKH | 12.5

Biological target: SpMyo1
Assay: as above
Procedure, shortened: as §1

Row | Binder | SPOT peptide array binding signal intensity
69 | TSFKGRPKPPKTLKH | ≤ 0

Biological target: SpNbp2
Assay: as above
Procedure, shortened: as §1

Row | Binder | SPOT peptide array binding signal intensity
70 | TSFKGRPKPPKTLKH | 22

Biological target: SpPex13
Assay: as above
Procedure, shortened: as §1

Row | Binder | SPOT peptide array binding signal intensity
71 | TSFKGRPKPPKTLKH | ≤ 0

Biological target: SpRvs167
Assay: as above
Procedure, shortened: as §1

Row | Binder | SPOT peptide array binding signal intensity
72 | TSFKGRPKPPKTLKH | 2

Biological target: SpSla1-D1-D2
Assay: as above
Procedure, shortened: as §1

Row | Binder | SPOT peptide array binding signal intensity
73 | TSFKGRPKPPKTLKH | 3

Biological target: SpSla1-D3
Assay: as above
Procedure, shortened: as §1

Row | Binder | SPOT peptide array binding signal intensity
74 | TSFKGRPKPPKTLKH | 2
